Screens from PubChem BioAssay.
G9a block – G9a (human) methyltransferase inhibition; Q96KQ7; 350,000 tested, 8.8% active; Potency, µM (top dose mostly 102 µM), without a hit: top-dose activity, negative = inhibition, usual class: inhibitors; G9a H3K9 monomethylation, AlphaScreen, 2 h; further: on the % scale 0 is the no-effect control and ±100 the full control effect; nearly all actives have a fitted effect of over 75% in size
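G9a (20 nM) preincubated 15 min RT with compounds, then 500 nM biotinylated H3K9 peptide and 20 uM SAM added; 2 h RT reaction. Monomethyl-H3K9 product detected by AlphaScreen with anti-H3K9me1 antibody, streptavidin donor and anti-rabbit IgG acceptor beads.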
BAZ2B inh – inhibitors of human BAZ2B bromodomain; 360,000 tested, 4.4% active; Potency, µM (top dose mostly 114 µM), without a hit: top-dose activity change, negative = inhibition, hits mostly inhibitors; AlphaScreen BAZ2B-H3K14Ac peptide displacement; Q9UIF8; AID 504333; further: on the % scale 0 is the no-effect control and ±100 the full control effect; nearly all actives have a fitted effect of over 60% in size
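AlphaScreen luminescence quantifies BAZ2B engagement of H3K14Ac peptide; the protein and biotinylated peptide are both at 50 nM final, buffer PBS pH 7.4 with 0.01% Tween-20, all steps at room temperature.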
JMJD2A Tudor – blocks the human JMJD2A Tudor domain; Potency, µM (series often up to 114 µM), for inactives: at the highest dose activity change, negative = inhibition, most hits filed as inhibitors; AlphaScreen JMJD2A-Tudor / H3K4me3 peptide binding; 390,000 tested, 4.4% active; further: on the % scale 0 is the no-effect control and ±100 the full control effect; nearly all actives have a fitted effect of over 50% in size
HP1b chromo inh – inhibitors of HP1-beta chromodomain binding to methylated histone tails; 390,000 tested, 0.56% active; AID 540317; P83916; AlphaScreen HP1-beta / biotin-H3K9me3 peptide binding; Potency, µM (top dose mostly 114 µM), inactives show at the highest dose activity change, negative = inhibition, most hits filed as inhibitors; further: nearly all actives have a fitted effect of over 70% in size
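Compound inhibition of the preformed complex between 50 nM HP1-beta and 50 nM biotinylated H3K9me3 peptide was read by AlphaScreen. Buffer was PBS pH 7.4 with 0.01% Tween-20. Incubations ran 30 min at room temperature, with 10 ug/mL donor/acceptor beads.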
GLS inhibitor – inhibitors of human glutaminase (GLS); GLS enzymatic activity, qHTS titration; O94925; Potency, µM (series often up to 45.5 µM), inactives show at the highest dose activity change, negative = inhibition, actives largely listed as inhibitors; AID 624170; 410,000 tested, 0.21% active; further: on the % scale 0 is the no-effect control and ±100 the full control effect
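hKGA in 45 mM KH2PO4 pH 8.2, 0.02% Tween-20 with pin-transferred compounds; 1 mM L-glutamine (stock) plus glutamate oxidase/HRP/Amplex Red coupling added. Fluorescence read initially and after 30 min at RT.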
Starred values were filed as active, the others as inactive; ! = not active in a repeat; [ ] = dose if it differs, or a comment. Shown are actives, neighbours in structure and some others; about 10% of the full set was active somewhere. The call rests on the fitted dose curve; in most records, active means well fitted curve in the direction sought with a large enough effect; inconclusive means small, poorly fitted or top-dose-only effect, or another doubt; inactive means no such curve, though single readings can be large; an effect the other way counts as inactive or inconclusive. Potency means the concentration at half of the fitted maximal effect.

`CSc1ccc2c(c1)N(CCC1CCCCN1C)c1ccccc1S2` (centres undefined) gave G9a block 18µM*!, BAZ2B inh 32µM*, JMJD2A Tudor 50µM*, HP1b chromo inh inconclusive and GLS inhibitor 0%.
For CN1CCN(c2ccc(S(=O)(=O)N3CCOCC3)cc2NC(=O)COc2ccc(C#N)cc2)CC1 the results were JMJD2A Tudor -7%, HP1b chromo inh 22% and GLS inhibitor 1%.
For O=c1[nH][nH]c2c1[C@H](C1CCCC1)O[C@H](CCc1ccccc1)C2 the results were GLS inhibitor 15%.
For CCC(=O)Nc1cc2c3c(c1)CCC(=O)N3CCC2 the results were G9a block 3%, BAZ2B inh -8%, JMJD2A Tudor 5%, HP1b chromo inh 34% and GLS inhibitor -9%.
Screening COc1ccc(-c2nn3c(-c4cccc(C)c4)nnc3s2)cc1OC returned JMJD2A Tudor -18%, HP1b chromo inh 41% and GLS inhibitor -5%.
For Cc1c(Cl)cnc(NC(=O)COC(=O)c2ccc3ncsc3c2)c1Cl the results were G9a block inconclusive, BAZ2B inh 50µM*, JMJD2A Tudor inconclusive, HP1b chromo inh 0% and GLS inhibitor 0%.
CCOC(=O)c1c(C)[nH]c(C(=O)N/N=C\c2ccccc2O)c1C was read as G9a block 15%, BAZ2B inh 12%, JMJD2A Tudor -22%, HP1b chromo inh 11% and GLS inhibitor 16%.
For O=[N+]([O-])c1cc(/C=N/n2c(-c3cccnc3)n[nH]c2=S)ccc1Cl the results were G9a block 1.3µM*, BAZ2B inh inconclusive, JMJD2A Tudor 40µM*, HP1b chromo inh -8% and GLS inhibitor -8%.
For Cc1ccc(NC(=O)c2c(C)oc3ccc(O)c(CN4CCN(Cc5ccccc5)CC4)c23)cc1 the results were G9a block -42%[59 µM], BAZ2B inh -20%, JMJD2A Tudor -25%, HP1b chromo inh 11% and GLS inhibitor -5%.
`CC(=O)NC1(C(F)(F)F)NC(=O)N(CCc2ccccc2)C1=O` (centres undefined) gave G9a block inconclusive, BAZ2B inh -4%, JMJD2A Tudor -2%, HP1b chromo inh 16% and GLS inhibitor -6%.
For O=[N+]([O-])c1ccc(S(=O)(=O)CC(CN2CCOCC2)N2CCOCC2)cc1 (centres undefined) the results were G9a block 56µM*, BAZ2B inh 14%, JMJD2A Tudor -5%, HP1b chromo inh 30% and GLS inhibitor 5%.
For COc1ccc(N2CCN(CC(O)COc3ccc(C)c(C)c3)CC2)cc1 (centres undefined) the results were G9a block 32µM*, BAZ2B inh 45µM*, JMJD2A Tudor 56µM*, HP1b chromo inh inconclusive and GLS inhibitor 44%.
`O=S1(=O)CC(N2CC=CC2)CN1Cc1ccc(F)cc1` (centres undefined) gave GLS inhibitor -29%.
`CC1CCc2c(sc3nnn(Cc4cccc(C(=O)OC(C)C)c4)c(=O)c23)C1` (centres undefined) gave G9a block 18µM*, BAZ2B inh 3%, JMJD2A Tudor 6%, HP1b chromo inh 35% and GLS inhibitor 7%.
For Cc1ccc(CN(C(=O)COc2cccc([N+](=O)[O-])c2)c2ccccn2)cc1 the results were G9a block 3%[59 µM], BAZ2B inh -19%, JMJD2A Tudor -11%, HP1b chromo inh 37% and GLS inhibitor 4%.
CCCC(=O)Nc1ccc(C(=O)NNC(=O)c2ccccc2Br)cc1 was read as G9a block 22µM*, BAZ2B inh 10%[57.1 µM], JMJD2A Tudor -7%, HP1b chromo inh 7% and GLS inhibitor 8%.
`CCCn1c(S(=O)(=O)O)nc2ccccc21` gave G9a block 50µM*, BAZ2B inh -15%, JMJD2A Tudor -15%, HP1b chromo inh 18% and GLS inhibitor 21%.
For Cc1cc(C)cc(-n2c(SCC(N)=O)nc3c(oc4ccccc43)c2=O)c1 the results were G9a block -1%[59 µM], BAZ2B inh -14%, JMJD2A Tudor -4%, HP1b chromo inh 34% and GLS inhibitor -4%.
For Clc1ncc(C#Cc2ccccc2)c2ncncc12 the results were JMJD2A Tudor -29% and HP1b chromo inh 6%.
`O=C(Nc1ccc(N2CCN(Cc3ccccc3)CC2)cc1)c1ccco1` gave G9a block 79µM*, BAZ2B inh -32%, JMJD2A Tudor inconclusive, HP1b chromo inh -15% and GLS inhibitor 36%.
`Cc1ccc(Cn2c(CNS(=O)(=O)c3ccc(Cl)s3)nc3cccnc32)cc1` gave G9a block 31%[59 µM], BAZ2B inh -2%, JMJD2A Tudor -3%, HP1b chromo inh 26%[57 µM] and GLS inhibitor -12%.
`COCCn1c(SCC(=O)N2CCCCC2)nc2ccccc2c1=O` gave G9a block inconclusive, BAZ2B inh -34%, JMJD2A Tudor -12%, HP1b chromo inh 23% and GLS inhibitor -3%.
`CCn1c(SCC(=O)N/N=C/C=C/c2ccco2)nc2ccccc21` gave G9a block 6.3µM*, BAZ2B inh 45µM*, JMJD2A Tudor inconclusive, HP1b chromo inh -9% and GLS inhibitor 1%.
Screening COc1ccc(C(=S)N2CCCCCC2)cc1 returned G9a block 6.3µM*, BAZ2B inh 3%, JMJD2A Tudor 89µM*, HP1b chromo inh inconclusive and GLS inhibitor -7%.
Screening CCC1CO/C(=C(\C(Cl)=C(Cl)Cl)[N+](=O)[O-])N1 (centres undefined) returned G9a block 79µM*, BAZ2B inh 2%, JMJD2A Tudor -16%[11.4 µM], HP1b chromo inh inconclusive and GLS inhibitor 11%.
For Cc1cc(SCC(=O)N/N=C/c2ccc(O)c(O)c2)nc2ccccc12 the results were BAZ2B inh 45µM*, JMJD2A Tudor inconclusive, HP1b chromo inh inconclusive and GLS inhibitor inconclusive.
CN1CCN(C(=O)C2CCCN(S(=O)(=O)c3ccc(F)cc3)C2)CC1 (centres undefined) was read as G9a block 14µM*, BAZ2B inh 32µM*, JMJD2A Tudor 5.6µM*, HP1b chromo inh inconclusive and GLS inhibitor -13%.
`COc1cccc(C(=O)NCCS(=O)(=O)N2CCCCC2)c1` gave G9a block 11µM*, BAZ2B inh 12%, JMJD2A Tudor -3%, HP1b chromo inh 22% and GLS inhibitor -7%.
For O=c1[nH]ncn1-c1ccccc1C(F)(F)F the results were G9a block 10%[59 µM], BAZ2B inh 11%, JMJD2A Tudor -12%, HP1b chromo inh 11% and GLS inhibitor 11%.
COc1ccc(NC(=S)N/N=C/c2cccn2Cc2ccccc2F)cc1 was read as G9a block inconclusive, BAZ2B inh -19%, JMJD2A Tudor -5%, HP1b chromo inh 22% and GLS inhibitor -24%.
`c1ccc(CN2CCN(c3nc4ccccc4n4cnnc34)CC2)cc1` gave G9a block 50µM*, BAZ2B inh -10%, JMJD2A Tudor -28%, HP1b chromo inh 13% and GLS inhibitor 1%.
